# Results as given in PubChem BioAssay AID1851 (National Center for Advancing Translational Sciences (NCATS), 2009).
# “And” between values parts separate entries of the source, which are not always exact repeats. Equal values may be shown once. Screen size: about 16,000 compounds; about 4,000 (25%) were called active. Another 26% or so got no clear call; they are omitted. Calls come from the whole dose curve; as a rule, active = well fitted curve in the direction sought with a large enough effect; inconclusive = small, poorly fitted or top-dose-only effect, or effect the other way; inactive = no such curve, though single readings can be large or run the other way. Only a sample is shown. Some structures have more than one record in an assay (separate samples or runs), and their calls can disagree.
# Target: Cytochrome P450 2C9 (Homo sapiens) (UniProt P11712)
# Sequence (P11712 whole entry, looked up): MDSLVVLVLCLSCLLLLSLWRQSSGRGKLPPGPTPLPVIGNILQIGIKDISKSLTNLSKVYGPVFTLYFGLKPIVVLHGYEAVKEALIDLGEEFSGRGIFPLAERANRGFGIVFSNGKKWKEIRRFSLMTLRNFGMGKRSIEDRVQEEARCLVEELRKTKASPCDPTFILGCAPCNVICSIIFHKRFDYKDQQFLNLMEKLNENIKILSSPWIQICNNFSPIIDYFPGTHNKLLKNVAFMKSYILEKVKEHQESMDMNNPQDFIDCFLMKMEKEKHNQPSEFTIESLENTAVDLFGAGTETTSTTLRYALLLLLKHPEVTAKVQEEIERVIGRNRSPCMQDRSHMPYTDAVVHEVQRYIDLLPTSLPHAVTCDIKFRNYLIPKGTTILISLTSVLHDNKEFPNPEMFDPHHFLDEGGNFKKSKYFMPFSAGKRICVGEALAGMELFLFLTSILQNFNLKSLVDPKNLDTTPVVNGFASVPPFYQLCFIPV
# Assay: Cytochrome panel assay with activity outcomes
# Conditions: recombinant CYP, pro-luciferin dealkylation, luminescence, p450-cyp2c9; series mostly up to 57.1 µM; activity, negative = inhibition: at the top concentration
# % is set by controls: 0 for no effect and ±100 for the full control effect.
SMILES,"activity, negative = inhibition",AC50
CC(C)N[C@@H](C)Cc1ccc(I)cc1,-14.9% (inactive),
N#Cc1ccc(CN2CC[C@@]3(CCCN(C(=O)Oc4ccccc4)C3)C2)cc1,-28.9% (inactive),
CC(C)CCC[C@@H](C)[C@@H]1CC[C@@H]2[C@H]3CC[C@H]4C[C@@H](N)CC[C@@]4(C)[C@@H]3CC[C@]21C,4.77% [at 11.4 µM] (inactive),
Clc1cccc(N2CCNCC2)c1,inactive,
O=[As](O)(O)c1ccc(N=Nc2ccc(O)cc2)cc1,-6.31% [at 11.4 µM] (inactive),
C[C@@H]1[C@@H](C)N1C[C@H](O)Cn1ccnc1[N+](=O)[O-] (stereo not given in full),21.8% [at 11.4 µM] (inactive),
C=CCN1C(=O)c2ccccc2Sc2ccc(C(=O)N3CCC4(CC3)OCCO4)cc21,,1260 nM (active)
CCCc1cc2c(n1CCO)C(C)C1CN(C(=O)c3ccccc3)C(C)(C(=O)OC)C21 (stereo not given),,12600 nM (active)
NC[C@H](O)c1cc(O)c(O)cc1F,-14.1% (inactive),
O=C(O)CN1CCN(CC(=O)O)CC(=O)[O][Hg][O]C(=O)C1,,1260 nM (active)
Cc1cc(C(C)(C)C)cc(C)c1CC1=NCCN1,-5.49% (inactive),
O=[As](O)(O)c1ccc(NCc2ccccc2)cc1,-7.26% [at 11.4 µM] (inactive),
N=C1c2ccccc2CN1NC(=O)c1ccc(Cl)cc1,-1.51% (inactive),
CC1=NN(c2ccc(S(=O)(=O)O)cc2C)C(=[OH+])[C@H]1N=Nc1cc(S(=O)(=O)O)ccc1C(=O)O.O.[Cr],-5.47% [at 11.4 µM] (inactive),
C[N+](C)(C)[C@H](Cc1c[nH]c(=S)[nH]1)C(=O)O,11.9% [at 11.4 µM] (inactive),
Nc1ncnc2c1ncn2[C@@H]1O[C@@H](COP(=O)(O)CP(=O)(O)OP(=O)(O)O)[C@H](O)[C@@H]1O,-0.747% (inactive),
CC[C@]1(OC(=O)CN)C(=O)OCc2c1cc1n(c2=O)Cc2cc3ccccc3nc2-1,6.92% [at 11.4 µM] (inactive),
CCC(=O)O[C@@](Cc1ccccc1)(c1ccccc1)[C@@H](C)CN(C)C,-4.85% [at 25.6 µM] (inactive),
O=P(O)(O)c1ccccc1 (tested in a mixture with another compound),0.15% [at 11.4 µM] (inactive),
O=C(O)C[O][Sb][O]CC(=O)O,3.17% [at 11.4 µM] (inactive),
CN1C[C@H](C(=O)N[C@@]2(C)O[C@@]3(O)[C@H]4CCCN4C(=O)[C@@H](Cc4ccccc4)N3C2=O)C=C2c3cccc4[nH]cc(c34)C[C@@H]21,-17.2% [at 11.4 µM] (inactive),
C[C@@H](O)CN(CCN(C[C@@H](C)O)C[C@@H](C)O)C[C@@H](C)O.O=[N+]([O-])O.[Cu],,794 nM (active)
Ic1cncc(OC[C@@H]2CCN2)c1,,31600 nM (active)
c1ccc([C@H]2CNCc3ccccc32)cc1,21.5% (inactive),
O=C(O)c1cc(N=Nc2ccc([As](=O)(O)O)cc2)ccc1O,11.3% [at 11.4 µM] (inactive),
CC(=O)[C@@H]1CC[C@H]2[C@H]3CC[C@H]4C[C@@H](O)CC[C@]4(C)[C@@H]3CC[C@]12C,,2000 nM (active)
C[C@@]12CC[C@H]3[C@@H](CCC4=CC(=O)CC[C@]43C)[C@H]1CC[C@H]2C(=O)CO,-24.9% [at 25.6 µM] (inactive),
C[C@@H]1[C@@H]2Cc3ccc(O)cc3[C@@]1(C)CCN2CC1CC1,-8.03% (inactive),

SMILES,"activity, negative = inhibition",AC50
CN(C)CCC(=O)[C@@]1(O)CC[C@H]2[C@H]3CC=C4C[C@@H](O)CC[C@]4(C)[C@H]3CC[C@]21C,,2510 nM (active)
c1cc(C2N3CCCN2CC3)ccn1 (stereo not given),9.12% [at 11.4 µM] (inactive),
N=C(N)c1ccc(-c2ccc(-c3ccc(C(=N)N)cc3)o2)cc1,19.5% [at 11.4 µM] (inactive),
CCOCCN1CCC(OC(C)=O)C(C)C1 (stereo not given),-4.11% (inactive),
C[C@@H]1O[C@H](O[C@@H]2CC[C@@]3(C=O)[C@H]4CC[C@@]5(C)[C@@H](C6=CC(=O)OC6)CC[C@@]5(O)[C@@H]4CC[C@]3(O)C2)C[C@H](O)[C@@H]1O,inactive,
C[C@@H]1O[C@H](OC2[C@@H](O)[C@H](O)C(O)[C@H](O)[C@H]2O)[C@@H](N)C[C@@H]1N=C(N)C(=O)O (stereo not given in full),0.868% [at 11.4 µM] (inactive),
CC(C)Oc1cc(-n2c(=S)[nH]c3ccccc3c2=O)c(Cl)cc1Cl,,2240 nM (active)
CCN1C[C@]2(C)CC[C@H](OC)[C@@]34[C@@H]2[C@H](OC(C)=O)[C@]2(OCO[C@@]25C[C@@H](OC)[C@@H]2C[C@@]3(O)[C@H]5[C@@H]2OC)[C@H]14,2.84% [at 25.6 µM] (inactive),
CN1C(=O)c2ccccc2Sc2ccc(C(=O)N3CCC4(CC3)OCCO4)cc21,,8910 nM (active)
CCCN(CCC)[C@@H]1CCc2c(OC)cccc2[C@@H]1C,-6.07% (inactive),
COC(=O)[C@@H]1[C@@H]2C[C@H]3c4[nH]c5cc(OC)ccc5c4CCN3C[C@@H]2C[C@H](OC(=O)/C=C\c2cc(OC)c(OC)c(OC)c2)[C@H]1OC,inactive,
Cc1o[nH]c(=O)c1C[C@H](N)C(=O)O,,inactive and 10 µM (active)
Cc1cccc(NC(=S)NC2CC3CCCC(C2)N3Cc2cccs2)c1 (stereo not given),-10.8% (inactive),
[N-]=[N+]=CC(=O)CC[C@H](N)C(=O)O,26.7% [at 11.4 µM] (inactive),
CC(=O)N1CC[N+](C)(C)CC1,3.49% (inactive),
CN[C@H](Cc1ccccc1)c1cccc(OC)c1O,9.59% [at 11.4 µM] (inactive),
Cc1o[nH]c(=O)c1C[C@@H](N)C(=O)O,-14.3% (inactive),
CN1CCN(c2ncc3ncc(=O)n(C)c3n2)CC1,-1.78% (inactive),
CN(C)CC/C=C1\c2ccccc2Sc2ccc(Cl)cc21,7.34% [at 11.4 µM] (inactive),
NC1=Nc2ccccc2Oc2ccccc21,inactive,
C[C@H]1CC[C@@]2(NC1)O[C@@H]1C[C@H]3[C@@H]4CC[C@@H]5C[C@@H](O)CC[C@@]5(C)[C@@H]4CC[C@]3(C)[C@@H]1[C@@H]2C,-6.95% [at 25.6 µM] (inactive),
C[C@]1(C(=O)O)[C@@H]2CC[C@@H](O2)[C@@]1(C)C(=O)O,25.2% (inactive),
O=C(O)/C=C(\CC(=O)O)C(=O)O,-16.9% [at 11.4 µM] (inactive),
CC(C)(C)c1o[nH]c(=O)c1C[C@H](N)C(=O)O,11.8% (inactive),
Cc1cc(C)nc(NC2=NCCS2)n1,-12.5% (inactive),
O=C(O)/C=C\c1ccc[c]([Sb](=[O])([OH])[OH])c1,12.8% [at 11.4 µM] (inactive),
COC(=O)C1(C)C=C2C(=C(C)C(=O)C2C)CN1 (stereo not given),-24.9% (inactive),
